According to PubChem BioAssay (EPA / NIEHS):
The source made the active and inactive calls. How the source made its calls: active means hit-call score of the fitted dose curve at least 0.9, where 1 is the maximum; inactive means score below 0.9.

Assay: APR_HepG2_CellCycleArrest_24hr: Apredica 24-hour HepG2 Assay for Cell Cycle Arrest (AID 2282905);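 further: cell cycle arrest scored as ratio of 2N to 4N nuclear DNA content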
Conditions: imaging, actives raise or lower the signal
Method: APR_HepG2_24hr is a cell-based, multiplexed-readout assay that uses HepG2, a human liver cell line, with measurements taken at 24 hours after chemical dosing in a 384-well plate.APR_HepG2_CellCycleArrest_24hr is one of 10 assay component(s) measured or calculated from the APR_HepG2_24hr assay. It is designed to make measurements of cell phenotype, a form of morphology reporter, as detected with fluorescence intensity signals by HCS Fluorescent Imaging technology.Data from the assay component APR_HepG2_CellCycleArrest_24hr was analyzed into 1 assay endpoint. This assay endpoint, APR_HepG2_CellCycleArrest_24hr, was analyzed with bidirectional fitting relative to DMSO as the negative control and baseline of activity. Using a type of morphology reporter, measures of all nuclear dna for gain or loss-of-signal activity can be used to understand the signaling at the pathway-level as they relate to the gene . Furthermore, this assay endpoint can be referred to as a primary readout, because this assay has produced multiple assay endpoints where this one serves a signaling function. To generalize the intended target to other relatable targets, this assay endpoint is annotated to the cell cycle intended target family, where the subfamily is arrest.
Cells were treated with dimethyl sulfoxide (DMSO) as a solvent control at a final concentration of 0.5% v/v or with compounds in DMSO with a resulting final DMSO concentration of 0.5% v/v. Compound treatment was done at concentrations of 0.39, 0.78, 1.56, 3.12, 6.24, 12.5, 25, 50, 100, and 200 uM in duplicate on each plate. Cells were treated with compounds for 1, 24, or 72 hr. Carbonyl […] m-chloro-phenylhydrazone (CCCP) and taxol were used as positive controls for mitochondrial function and cytoskeletal stability, respectively; DMSO served as the negative control for this experiment. Cells were fixed by the direct addition of 50 uL formaldehyde in Hank's Balanced Salt Solution (HBSS) to a final concentration of 3.7%. After incubation in the fixation medium for 30 min at room temperature (293-298 K), cells were rinsed twice with HBSS and treated with cell permeabilization buffer (16 uL of 0.5% Triton X-100) for 10 min at room temperature (293-298 K) before labeling. For mitochondrial membrane potential and mitochondrial measurements, pre-fixed cells were incubated with 50 uL of MitoTracker Red CMXRos (Invitrogen) at a concentration of 250 nM for 30 min before fixation. In the remaining cases, post-fixed cells were labeled by incubation with a multiplexed mixture of primary antibodies in HBSS for 60 min at room temperature (293-298 K) to detect immunoreactivity of c-Jun (1:500), phospho-histone H3 (1:100), phospho-histone H2A.x (1:200), p53 (1:400), alpha-tubulin (1:200) and Hoechst 33342 (2 ug/mL). Cells were labeled for multiplexed imaging on two separate plates: a) Hoechst 33342, MitoTracker Red, phospho-histone H3, and alpha-tubulin, and b) Hoechst 33342, phospho-histone H2A.x, and c-Jun. A final rinse with HBSS (50 uL) was performed before analysis. The primary and secondary antibodies for the proteins were phospho-histone H3 (rabbit anti-phospho-histone H3 and FITC-donkey anti-rabbit IgG), phospho-histone H2A.x (mouse anti-phospho-histone H2A.x and FITC-donkey anti-mouse IgG), c-Jun (rabbit anti-phospho-c-Jun and Cy3-donkey anti-rabbit IgG), p53 (sheep anti-p53 and Cy5-donkey anti-sheep IgG), alpha-tubulin (mouse anti-alpha-tubulin and Cy5-donkey anti-mouse IgG). These antibodies are available as the CellCiphr HepG2 assay kit (Millipore).Digital images of each well were captured using a Cellomics ArrayScan VTI (Thermo Scientific Cellomics) (0.8 NA objective, 0.63x optical coupler, and XF-93 filter set) at 20x magnification. The images were acquired using the autofocus feature of the ArrayScan instrument, which entails the following steps. First, the camera focuses on channel 1 (Hoechst 33342), where nuclei are identified. Second, a Z offset of 1 um is used for capturing mitochondria (MitoTracker Red). […]

Q: Which AC50 does the source give for `CCCCCCCCCCCCCCOS(=O)(=O)O` here?
A: 110 µM (active)

Q: With `CCCCC(CC)COP(=O)(OCC(CC)CCCC)OCC(CC)CCCC` (stereo not given) as the compound, how does the outcome read?
A: inactive

Q: With `CCCCCCCC(=O)OC` as the compound, how does the outcome read?
A: inactive

Q: For `CC(=O)O[C@]1(C(C)=O)CC[C@H]2[C@@H]3C=C(Cl)C4=CC(=O)[C@@H]5C[C@@H]5[C@]4(C)[C@H]3CC[C@@]21C`, which outcome is on record?
A: inactive

Q: For `CC1(C)C(=O)NC(=O)N1CO`, which outcome is on record?
A: inactive

Q: For `NC=O`, which outcome is on record?
A: inactive

Q: For `CSc1ccc(Oc2ccc(S(N)(=O)=O)cc2CN(C)C)cc1C`, which outcome is on record?
A: inactive

Q: For `CC(C)NCC(O)c1ccc(O)c(O)c1` (stereo not given), which outcome is on record?
A: inactive

Q: Which outcome does the source give for `O=C(O)c1cccnc1` here?
A: inactive

Q: Which outcome does the source give for `CC(N)=O` here?
A: inactive

Q: Which outcome does the source give for `C#CC(O)C(CC)CCCC` (stereo not given) here?
A: inactive

Q: For `Cc1cn([C@H]2C=C[C@@H](CO)O2)c(=O)[nH]c1=O`, which outcome is on record?
A: inactive

Q: With `CN(C)CCCN1c2ccccc2Sc2ccc(Cl)cc21` as the compound, how does the outcome read?
A: inactive

Q: For `Cc1c(C)c2c(c(C)c1O)CCC(C)(COc1ccc(CC3SC(=O)NC3=O)cc1)O2` (stereo not given), which AC50 is on record?
A: 75.7 µM (active)

Q: For `O=C(O)CN(CC(=O)O)CC(=O)O`, which outcome is on record?
A: inactive

Q: Which outcome does the source give for `Oc1ccccc1O` here?
A: inactive

Q: Which outcome does the source give for `O=NO` here?
A: inactive

Q: For `COc1ccc(OC(F)(F)F)cc1CN[C@H]1CCCN[C@H]1c1ccccc1`, which AC50 is on record?
A: 29.2 µM (active)

Q: For `CC(C)OC(=O)C(C)(C)Oc1ccc(C(=O)c2ccc(Cl)cc2)cc1`, which outcome is on record?
A: inactive

Q: Which outcome does the source give for `O=C1c2c(O)cccc2Cc2cccc(O)c21` here?
A: inactive

Q: With `CC(=O)OC1CC(C)OC(C)O1` (stereo not given) as the compound, how does the outcome read?
A: inactive

Q: Which outcome does the source give for `c1ccc2occc2c1` here?
A: inactive

Q: With `CC(C)c1cccc(C(C)C)c1NC(=O)NS(=O)(=O)c1cc(C(C)(C)O)co1` as the compound, how does the outcome read?
A: inactive

Q: For `OCC(O)CO`, which outcome is on record?
A: inactive

Q: For `CCC(C)N(C)C(=O)c1cc2ccccc2c(-c2ccccc2Cl)n1` (stereo not given), which outcome is on record?
A: inactive

Q: Which outcome does the source give for `CN(C)C(=O)NC1(c2ccccc2)CCN(CC[C@@]2(c3ccc(F)c(F)c3)CN(C(=O)c3ccccc3)CCO2)CC1` here?
A: inactive

Q: For `CC(C)(C)c1ccccc1`, which outcome is on record?
A: inactive

Q: For `COc1ccc(C(=O)Nc2nc3ccccc3c(NCc3ccccc3)c2C#N)cc1`, which outcome is on record?
A: inactive

Q: With `Cc1cc(Cc2ccc(N)c(C)c2)ccc1N` as the compound, how does the AC50 read?
A: 35.1 µM (active)

Q: For `O=C1CCCCC1`, which outcome is on record?
A: inactive

Q: For `Cc1occc(=O)c1O`, which outcome is on record?
A: inactive

Q: With `CCCCC(CC)CO` (stereo not given) as the compound, how does the outcome read?
A: inactive

Q: With `CC(C)(O)c1ccc(CNC(=O)c2cccnc2Oc2ccc(F)cc2)cc1` as the compound, how does the outcome read?
A: inactive

Q: Which outcome does the source give for `CCCC(=O)O` here?
A: inactive

Q: With `CCCCCCC(CCCCCCCCCCC(=O)OCC(COC(C)=O)OC(C)=O)OC(C)=O` (stereo not given) as the compound, how does the outcome read?
A: inactive

Q: With `C=CCc1ccc(OC)c(OC)c1` as the compound, how does the outcome read?
A: inactive

Q: With `Nc1nc(Cl)nc2c1ncn2[C@H]1C[C@H](O)[C@@H](CO)O1` as the compound, how does the outcome read?
A: inactive

Q: Which outcome does the source give for `CO[C@@H]1COCC[C@@H]1N[C@@H]1CC[C@@](C(=O)N2CCc3ncc(C(F)(F)F)cc3C2)(C(C)C)C1` here?
A: inactive

Q: With `CC(C)c1cccc(C(C)C)c1` as the compound, how does the outcome read?
A: inactive

Q: Which outcome does the source give for `Oc1ccc(O)cc1` here?
A: inactive
